AGP1-GFP MLPCN: modulators of AGP1-GFP expression in yeast TOR pathway, primary screen, cell-based, multiplex flow cytometry, S. cerevisiae, MLPCN library; 3 h; GFP as percent of DMSO wells; GFP response vs DMSO, % at 10 µM; 320,000 compounds, 0.02% hits; AID 2066, 2009;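 active = GFP response relative to DMSO above a set limit, near screen average plus 3 SD, cut at about 150% in these data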;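 note: median GFP channel fluorescence of the gated AGP1 strain per well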
MEP2 TOR yeast: modulators of MEP2-GFP levels in yeast, primary screen, S. cerevisiae, multiplex flow cytometry, MLPCN library. GFP response vs DMSO, % at 10 µM. S. cerevisiae MEP2-GFP strain, 3 h; 100% = DMSO control level. 330,000 compounds, 0.51% hits. AID 2016, 2009;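 active = GFP response versus DMSO above a set limit, roughly screen mean plus 3 SD, cut at about 180% in these data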;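 note: median GFP fluorescence of the barcode-gated MEP2-GFP cells per well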
VLA-4 inh: inhibition in human VLA-4 binding assay, primary screen, VLA-4 allosteric modulator project, MLPCN library, flow cytometry, VLA-4 expressing cells | ligand binding flow cytometry | Integrin alpha-4 (Homo sapiens), P13612 | 330,000 compounds, 0.2% hits | inhibition, % (about 7 µM as worked out from the volumes in the protocol); in the data active = inhibition above about 50%
Target sequence (P13612 whole entry, looked up): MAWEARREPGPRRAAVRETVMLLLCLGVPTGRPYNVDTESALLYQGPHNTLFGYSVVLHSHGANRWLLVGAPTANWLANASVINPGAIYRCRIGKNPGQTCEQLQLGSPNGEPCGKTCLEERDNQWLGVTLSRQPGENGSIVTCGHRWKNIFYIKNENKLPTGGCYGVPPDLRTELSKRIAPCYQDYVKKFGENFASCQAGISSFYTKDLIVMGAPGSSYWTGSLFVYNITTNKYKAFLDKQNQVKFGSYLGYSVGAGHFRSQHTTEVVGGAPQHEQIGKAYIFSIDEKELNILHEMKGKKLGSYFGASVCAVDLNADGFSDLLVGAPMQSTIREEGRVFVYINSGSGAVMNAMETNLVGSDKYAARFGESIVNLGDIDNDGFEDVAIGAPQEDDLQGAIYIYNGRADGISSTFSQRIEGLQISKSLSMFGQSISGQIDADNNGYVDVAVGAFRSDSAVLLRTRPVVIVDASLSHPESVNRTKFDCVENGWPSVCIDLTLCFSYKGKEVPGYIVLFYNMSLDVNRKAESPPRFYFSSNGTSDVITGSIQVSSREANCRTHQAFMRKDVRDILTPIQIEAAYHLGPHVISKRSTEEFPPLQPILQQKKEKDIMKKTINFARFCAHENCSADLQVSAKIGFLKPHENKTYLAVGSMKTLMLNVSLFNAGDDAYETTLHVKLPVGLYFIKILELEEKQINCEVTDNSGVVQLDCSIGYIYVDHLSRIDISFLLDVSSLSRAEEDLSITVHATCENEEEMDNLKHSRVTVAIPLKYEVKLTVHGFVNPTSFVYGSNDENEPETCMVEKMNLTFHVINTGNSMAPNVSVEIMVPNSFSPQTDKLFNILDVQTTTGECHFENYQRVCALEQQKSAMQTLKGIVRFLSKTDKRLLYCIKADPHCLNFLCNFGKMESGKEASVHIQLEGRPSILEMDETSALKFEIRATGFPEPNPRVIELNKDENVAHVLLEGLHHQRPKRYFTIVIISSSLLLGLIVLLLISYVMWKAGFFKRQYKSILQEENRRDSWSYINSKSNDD
CIT2-GFP yeast: modulators of CIT2-GFP expression in yeast, primary screen, S. cerevisiae, GFP fusion, multiplex flow cytometry, MLPCN library. S. cerevisiae CIT2-GFP strain, 3 h; 100 means same as DMSO wells. GFP response vs DMSO, % at 10 µM. 320,000 compounds, 0.065% hits. AID 2029, 2009;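 active = GFP response relative to DMSO above a set limit, near the screen mean plus 3 SD, cut at about 150% in these data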;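 note: ratio of well median GFP fluorescence to mean of DMSO wells on the plate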
RPL19A-GFP yeast: RPL19A-GFP expression modulators in yeast, primary screen, cell-based, S. cerevisiae, multiplex flow cytometry, MLPCN; S. cerevisiae RPL19A-GFP strain, 3 h; stronger effect = lower value; percent response vs DMSO, % at 10 µM; AID 2025, 2009; 330,000 compounds, 0.3% hits;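 active = percent response vs DMSO below 50%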;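 note: median channel GFP fluorescence of the barcoded RPL19A-GFP strain; ratio of sample median GFP to plate DMSO average so 100% = DMSO; lower means less RPL19A-GFP as with rapamycin TOR inhibition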
LAP4 TOR yeast: modulators of LAP4-GFP expression in yeast, primary screen, S. cerevisiae, multiplex flow cytometry, MLPCN library. 320,000 compounds, 0.34% hits. 3 h; median GFP as percent of DMSO wells. AID 2023, 2009. GFP response vs DMSO, % at 10 µM;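 active = GFP response vs DMSO above a set limit, about the screen mean plus 3 SD, cut at about 150% in these data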
VLA-4 mod pick: retest of VLA-4 allosteric modulators, confirmation, cell-based, cherry-picked plates, U937, HUTS-21 LIBS antibody | 1,300 compounds, 2% hits | U937 cells, HUTS-21 LIBS mAb binding, flow cytometry; LDV ligand present at threefold Kd | inhibition, % at 6.7 µM | shares compounds with VLA-4 inh; in the data active = inhibition above about 40%;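 note: 0% = ligand without compound and 100% = no ligand background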
An asterisk follows results filed as active; ? = inconclusive; . = no result given; ! = not active in a repeat. Compounds with a hit are over-represented: about 1.1% of the library has one in this group of screens.

SMILES	AGP1-GFP MLPCN	MEP2 TOR yeast	VLA-4 inh	CIT2-GFP yeast	RPL19A-GFP yeast	LAP4 TOR yeast	VLA-4 mod pick
O=C(NCc1nnc2c(C(F)(F)F)cc(Cl)cn12)c1cccs1	92	102	10	98	96	90	.
Cc1cc(NC(=O)Nc2ccccc2F)ccc1Br	93	101	66*	88	100	112	4
COc1c(C(=O)Nc2c(C)n(C)n(-c3ccccc3)c2=O)ccc2ccccc12	101	94	-1	97	96	102	0
Nc1ncnc2c1nc(Br)n2[C@@H]1O[C@@H]2COP(=O)(O)O[C@H]2[C@H]1O	95	111	54*	86	108	114	4
CCN(CC(=O)Nc1ccc(N2CCOCC2)cc1)CC(=O)NC(C)(C)C	99	102	45	102	102	94	-10
CN1CC(=O)N(CC(=O)Nc2ccc(Br)cc2F)C1=O	107	102	70*	112	117	107	-2
CCN(CC)P(=O)(Nc1ccccc1Br)c1ccc(N(C)C)cc1NC(=O)c1ccco1 (configuration not stated)	98	99	5	104	98	112	.
Fc1ccccc1CNc1ccc(Cl)cc1	101	101	4	95	99	106	.
CC(=O)N1CCc2cc(S(=O)(=O)NCCC(=O)NCCc3ccc(Cl)cc3)ccc21	94	87	4	95	94	88	.
CC1CCC(NC(=O)CCS(=O)(=O)c2ccc3c(c2)CCN3C(=O)C2CC2)CC1 (configuration not stated)	101	97	17	101	102	102	.
Cc1c(NC(=O)C2CCCN2S(=O)(=O)c2ccccc2)c(=O)n(-c2ccccc2)n1C (configuration not stated)	97	93	5	92	94	88	3
CCOc1ccc(NC(=O)Nc2ccccc2SC)cc1	93	101	67*	104	99	96	6
CCN(C(=O)CSc1nc(-c2ccccc2)c(-c2ccccc2)[nH]1)C1CCS(=O)(=O)C1 (configuration not stated)	114	111	95*	118	113	112	0
CN(Cc1ccccc1)C(=O)COC(=O)CCN1C(=O)C2CC=CCC2C1=O (configuration not stated)	100	98	1	96	96	100	.
C=CCNC(=O)O/N=C/c1csc([N+](=O)[O-])c1	110	107	25	104	103	110	.
COC(=O)c1ccc(/C=N/n2c(C)nc3ccccc3c2=O)cc1	98	100	41	96	100	96	-4
COC(=O)Nc1ccc(S(=O)(=O)N(CCO)CC(F)(F)C(F)F)cc1	88	96	-2	96	89	86	.
Cc1ccccc1NS(=O)(=O)c1ccc(Cl)cc1	89	93	-7	99	99	95	0
CCn1cc(C(=O)OCc2cccc(Br)c2)c(=O)c2ccc(C)nc21	99	101	54*	94	102	104	0
COc1ccccc1NS(=O)(=O)c1ccc(C)c(C(=O)N2CCN(c3ccc(O)cc3)CC2)c1	107	108	5	122	104	95	.
O=C(O)c1ccc2c(c1)C(=O)N(c1cccc3ccccc13)C2=O	97	95	58*	95	100	100	3
CCCCNC(=O)C(Cc1ccccc1)NS(=O)(=O)c1ccc2c(c1)c(=O)n(C)c(=O)n2C (configuration not stated)	109	111	50*	99	103	102	-5
Cc1ccc(S(=O)(=O)N2CCN(C(=O)COC(=O)COc3cccc(C(F)(F)F)c3)CC2)c(C)c1	97	92	15	95	96	90	.
COC(=O)CCSC(=S)N1CCOCC1	107	105	-4	106	98	110	.
O=C(CNC(=O)c1ccncc1)N/N=C/c1ccccc1[N+](=O)[O-]	96	105	1	105	105	95	.
SMILES	AGP1-GFP MLPCN	MEP2 TOR yeast	VLA-4 inh	CIT2-GFP yeast	RPL19A-GFP yeast	LAP4 TOR yeast	VLA-4 mod pick
COCCNC(=O)c1ccccc1NC(=O)COc1ccccc1	104	98	-2	100	98	93	-19
Cc1ccc(SCC(=O)NNC(=O)CCS(=O)(=O)c2ccccc2)cc1	107	114	2	124	104	91	.
Cc1cc(C)c(C(=O)CC(=O)c2ccccc2Cl)c(O)c1	99	126	-2	100	101	125	.
Cc1cc(Cl)nc(-n2nc(C)cc2C)n1	116	102	17	99	102	114	2
CC1CCCC(C)N1C(=O)COC(=O)COc1ccc(C#N)cc1 (configuration not stated)	92	95	-2	92	102	96	.
COc1cc(/C=N/NC(=O)c2ccncc2)c([N+](=O)[O-])cc1OC	105	106	57*	103	106	92	-5
Cc1cccn2c(=O)c3cc(C#N)c(=NC(=O)c4ccco4)n(Cc4ccco4)c3nc12	19	135	2	?	80	104	.
NC(=O)Cn1cc(C(=O)C(=O)N2CCOCC2)c2ccccc21	94	97	-1	95	104	70	0
COc1cc(OC)cc(-c2sc3ccc(OC)cc3c2-c2ccc(OCCN3CCOCC3)cc2)c1	.	.	.	.	.	.	6
CC(=O)c1ccc(N2CCN(C(=O)c3cc(-c4cccnc4)nc4ccc(Br)cc34)CC2)cc1	99	91	0	90	93	86	.
CN1CCN(c2ccccc2NC(=O)Cn2ncc3c([nH]c4ccccc43)c2=O)CC1	104	115	15	111	100	96	.
O=C(O)CCN1C(=O)c2ccc(NC(=O)c3cccs3)cc2C1=O	105	101	1	104	100	92	.
O=C1c2c(O)cc(O)cc2O[C@H](c2ccc(O)cc2)[C@H]1O	103	111	50*	100	101	109	6
COc1ccc(NS(=O)(=O)c2ccc(Cl)c(N)c2)cc1Br	103	93	4	98	94	94	-4
Cc1cc(OC(=O)c2cc(F)c(F)cc2Cl)nc(C)n1	101	98	63*	91	101	102	14
